Experimental data from PubChem BioAssay (NCI).
About 83,000 compounds went through this panel and 20% of them were active in at least one assay; those are over-represented in the sample as a whole.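 Compound tested at a single concentration for 48 hours in 96-well plates; a percent growth value below 10 was scored as active.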 Values without a mark were called inactive. Activity calls are given as the source filed them.

System: MDA-MB-468 breast
Test: NCI-60 one-dose screen, 48 h (100 = growth as untreated, 0 = no growth, -100 = all killed)
Settings: 10 µM unless noted

SMILES	growth
CCNc1ccc2ccccc2c1N=Nc1ccc(N=Nc2ccccc2)cc1	104%
O=C(CNc1nc(-c2ccc(Cl)cc2)cs1)Nc1ccc(-c2nc3ccccc3s2)cc1	-39.5% (active)
CN1CCN(C(=O)OCc2nc3c(N4CCOCC4)nc(-c4ccccc4)nc3n2C)CC1	-59% (active)
CCOC(=O)c1ccc(N(C=O)CCC(=O)CCl)cc1	40.3%
CC[N+](C)(CC)CCO	91.8%
CC[C@@](C)(NC(=O)C(C)(C)NC(=O)[C@@H](NC(=O)[C@@H]1CCCN1C(=O)C(C)(C)NC(=O)[C@H](CC(C)C)NC(=O)CNC(=O)C(C)(C)NC(=O)[C@@H](NC(=O)C(C)(C)NC(=O)[C@H](CCC(N)=O)NC(=O)[C@H](C)NC(=O)C(C)(C)NC(=O)[C@H](C)NC(=O)C(C)(C)NC(=O)[C@@H]1CCCN1C(=O)C(C)(C)NC(C)=O)C(C)C)C(C)C)C(=O)N[C@@H](CCC(N)=O)C(=O)N[C@@H](CCC(N)=O)C(=O)N[C@H](CO)Cc1ccccc1	-3.95% [4.25 µM] (active)
C=C1C(=O)O[C@H]2[C@H]1CC/C(Cn1cc(-c3ccc(OC)cc3)nn1)=C\CC[C@@]1(C)O[C@@H]21	-42.8% (active)
Fc1c[c-]c(-c2ccccn2)c(F)c1.[CH3-].[Pt+2].c1ccc(P(C[PH+](c2ccccc2)c2ccccc2)c2ccccc2)cc1	-38.3% (active)
Oc1ccc2ccccc2c1N=Nc1ccccn1	-28.6% (active)
COc1ccc(-c2nnc3n(C)c(=O)c4ccccc4n23)cc1O	-2.48% (active)
CCOC(=O)C1=C(C)NC(SCc2nnc(-c3ccc(Cl)cc3)o2)=NC1c1ccc(Br)cc1 (stereo not given)	58.2%
CC1=C(C#N)C(=O)NC(C)C1 (stereo not given)	108%
C/C(=N\NC(=S)N1CC2CCC(CC2)C1)c1ccccn1	-14.9% (active)
C/C(=N\Nc1ccc2ccccc2n1)c1ccccn1	-36.1% (active)
COc1cc(/C=C/C(=O)c2ccc(NC(=O)COc3cccc4cccnc34)cc2)cc(OC)c1OC	75.6%
O=C(Nc1ccccc1)NS(=O)(=O)c1c[nH]c(=S)[nH]c1=O	112%
COc1cc(/C=C/C(=O)c2ccc(Nc3ncnc4ccccc34)cc2)cc(OC)c1	28.8%
COC(=O)[C@H]1CCCN1C(=O)[C@H]1CCCN1C(=O)[C@@H](Cc1c[nH]c2ccccc12)NC(=S)Nc1cc(C(F)(F)F)cc(C(F)(F)F)c1	21%
O=C1CCN(Cc2ccccc2)C(=S)N1	110%
CCN(CC)CC(O)CNc1ccnc2cc(Cl)c(Cl)cc12 (stereo not given)	83.5%

SMILES	growth
COc1ccc(-c2nnc(COc3ccc(NC(=O)Nc4cc(C(F)(F)F)cc(C(F)(F)F)c4)cc3F)o2)cc1	-9.21% (active)
CCCCOc1ccc(C(C)(C)c2ccc(OCCCC)cc2)cc1	132%
CCC(=O)OC1=CN2C(=NC(c3ccc(N)cc3)=CC2c2cc(OC)c(OC)c(OC)c2)S1 (stereo not given)	25.5%
O=C1C(Cl)=C(Nc2ccccn2)C(=O)c2ccccc21	37.1%
COc1ccc2c(c1)/C(=C\c1c[nH]c3ccc(OC)cc13)C(=O)N2	-22.5% (active)
Nc1cc2nc3ccccc3sc-2cc1=O	72.9%
COc1ccc(-c2[nH]c3ccc(OC)cc3c2C=C(C#N)C#N)cc1	-13.7% (active)
O=[N+]([O-])c1cc(S(=O)(=O)c2ccc(F)c([N+](=O)[O-])c2)ccc1F	88.4%
C#CC[C@@H]1C[C@]2(C)[C@H]3CC=C4[C@H]5[C@@H](C)[C@H](C)CC[C@]5(C(=O)NCCCCCCCCN)CC[C@@]4(C)[C@]3(C)CC[C@H]2C(C)(C)[C@H]1OC(C)=O	62.4%
c1ccc(CCCCc2ccc3ccccc3n2)cc1	111%
Nc1nc2c(c3cnccc13)C(c1cccc(Br)c1)Cc1cnccc1-2 (stereo not given)	-16.1% (active)
O=C(Nc1ccc(F)cc1)c1cc2cc(Nc3nc(-c4ccccc4)nc4ccccc34)ccc2oc1=O	111%
C=C1C(=O)O[C@H]2[C@H]1CC/C(CNC(=O)Cc1c[nH]c3ccccc13)=C\CC[C@@]1(C)O[C@@H]21	-79.9% (active)
N#CC1C(c2ccc(Cl)cc2)=Nc2c(c(-c3ccccc3)nn2-c2ccccc2)C12C(=O)Nc1ccc(Cl)cc12 (stereo not given)	26.3%
Cc1ccc(CS/C(=C\c2ccc([N+](=O)[O-])cc2)C(=O)c2ccc(F)cc2)cc1	81.1%
O=C(NC1CCCCCC1)c1ccc2c(=O)n3c(nc2c1)CCCCC3	81.2%
CCCCc1ccc(Nc2ccc(Nc3ccc(CCCC)cc3S(=O)(=O)O)c3c2C(=O)c2ccccc2C3=O)c(S(=O)(=O)O)c1	112%
O=C(N/N=C\c1ccccc1O)C1CC1	102%
CCCCc1ccc(N=Nc2ccc(OCC[N+](C)(C)C)cc2)cc1	4.13% (active)
COc1ccc(S(=O)(=O)NCCNc2nccc(-c3c(-c4cccc([N+](=O)[O-])c4)nc4sccn34)n2)cc1	69.7%
